Here are results for 20 compounds from PubChem BioAssay (NCI).

Experiment [1] is described as follows: NCI Yeast Anticancer Drug Screen. Data for the rad50 strain (AID 155).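 Further: 0% = growth of vehicle-only cultures of the same strain.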 As to conditions: S. cerevisiae rad50 strain growth inhibition; at 50.0 µM; stronger effect = higher value. The gist of the method:
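Genetically altered yeast (DNA repair pathway); compound treatment; growth inhibition vs vehicle ctrl.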

A short description of experiment [2]: NCI Yeast Anticancer Drug Screen. Data for the mec2-1 strain (AID 157). As to conditions: S. cerevisiae mec2-1 strain, at 50.0 µM, stronger effect = higher value. The gist of the method: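 Cells of the genetically defined mec2-1 yeast strain are incubated with test compound. Inhibition of growth is calculated against vehicle-treated controls.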
Experiment [3] is described as follows: NCI Yeast Anticancer Drug Screen. Data for the sgs1 mgt1 strain (AID 161).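 Further: 0% = growth of cultures given vehicle only.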 The settings on record: S. cerevisiae sgs1 mgt1 strain, at 50.0 µM, stronger effect = higher value. The gist of the method: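 Genetically altered yeast, compound exposure, growth inhibition relative to vehicle.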
A short description of experiment [4]: NCI Yeast Anticancer Drug Screen. Data for the cln2 rad14 strain (AID 165).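 Further: 0% = growth equal to vehicle treated cultures.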 The settings on record: S. cerevisiae cln2 rad14 strain, at 50.0 µM, stronger effect = higher value. The method, boiled down:
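The screen exposed genetically defined yeast (cln2 rad14) to test compounds and scored growth inhibition relative to vehicle-treated controls.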

Experiment [5] can be described thus: NCI Yeast Anticancer Drug Screen. Data for the bub3 strain (AID 167). As to conditions: S. cerevisiae bub3 mutant strain, at 50.0 µM, stronger effect = higher value. The gist of the method:
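Yeast carrying a defined mutation is treated with each compound, and growth is compared with that of vehicle-exposed cells to give inhibition.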

Experiment [6] is described as follows: NCI Yeast Anticancer Drug Screen. Data for the mlh1 rad18 strain (AID 175). The settings on record: S. cerevisiae mlh1 rad18 strain growth inhibition; at 50.0 µM; stronger effect = higher value. The gist of the method:
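Compound-treated yeast growth, normalised to vehicle controls. Strain bears defined DNA repair mutations.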

About 79,000 compounds went through this panel and 15% of them were active in at least one assay; those are over-represented in the sample as a whole. Unmarked numbers belong to inactive results. The source made the active and inactive calls. No stated cut-off is given here; in the data, active means growth inhibition above about 70%; inactive means the rest. Where a SMILES comes first, the peptide text is derived from it. [ ]: non-standard residue; d: D form. The star is where a group is joined. Cbz = O=C(OCc1ccccc1)*; Aib = CC(C)(N)C(=O)O

For the compound `O=C1NC(=O)C(c2ccc(Cl)cc2)(c2cccc(Cl)c2)N1` (stereo not given), the growth inhibition in experiment [1] was 11.1%; in experiment [2] it was -16.5%; in experiment [3], 18.3%; in experiment [4], -11.8%; in experiment [5] it was 5.9%; in experiment [6], -5.9%.

As for `CCOC(=O)C(=CNC(=S)c1cccnc1)C(=O)OCC`, the growth inhibition in experiment [1] was -23.9%; in experiment [2] it was -37.7%; in experiment [3], -20.9%; in experiment [4], -7.75%; in experiment [5], -10%; in experiment [6], -1.5%.

For the compound `Cc1nc(C(=O)O)c(C(=O)O)[nH]1`, the growth inhibition is -4.4% in experiment [1]; -15.1% in experiment [2]; -10.9% in experiment [3]; -1.7% in experiment [4]; -7.75% in experiment [5]; 1.2% in experiment [6].

Regarding `Cc1ccc(C2(c3ccccc3)c3ccccc3C(=O)N2c2ccccc2)cc1` (stereo not given), the growth inhibition is 97% (active) in experiment [1]; 97.6% (active) in experiment [2]; 97.7% (active) in experiment [3]; 95% (active) in experiment [4]; 97.2% (active) in experiment [5]; 96.9% (active) in experiment [6].

Take `CC(=O)ON1CCC=NC1`: the growth inhibition in experiment [1] was 19.7%; in experiment [2], 10.3%; in experiment [3], -20.4%; in experiment [4], 8.05%; in experiment [5], 3.95%; in experiment [6], -6.75%.

`C=C[C@@]1(C)CCC2(O)C(CCC3C2(C)CCC[C@@]3(C)COC(=O)CC(=O)OC)C1` (stereo not given in full): the growth inhibition in experiment [1] is 82.8% (active); in experiment [2], 72.1% (active); in experiment [3] it was 78% (active); in experiment [4], 60.5%; in experiment [5], 76.3% (active); in experiment [6], 79.2% (active).

In the case of `COc1ccc(CC[N+]2=Cc3cc(OC)c(OC)cc3CC2)cc1OC`, the growth inhibition in experiment [1] was -0.9%; in experiment [2] it was -2.8%; in experiment [3] it was 12.6%; in experiment [4], 13.3%; in experiment [5], 2.7%; in experiment [6], 15.5%.

Turning to `N#CCCc1c(-c2ccccc2)nc(N)[nH]c1=O`, the growth inhibition in experiment [1] was 2.35%; in experiment [2], 0.85%; in experiment [3], 2.75%; in experiment [4] it was -38.4%; in experiment [5] it was -14.6%; in experiment [6] it was -9.75%.

Consider `CC1=CC[C@@H](Br)C(C)(C)[C@]12CC[C@]1(C)O[C@@H]1C2`, for which the growth inhibition in experiment [1] is 3.15%; in experiment [2], -33.6%; in experiment [3] it was -12.6%; in experiment [4] it was 2.55%; in experiment [5] it was -23.6%; in experiment [6], -13.6%.

Take `O=C(O)/C=C/c1ccccc1Cl`: the growth inhibition in experiment [1] was -9.7%; in experiment [2], 10.1%; in experiment [3], -1.3%; in experiment [4] it was -25.8%; in experiment [5] it was 0.8%; in experiment [6], -9.9%.

Regarding `CCOC(=O)Cc1n[nH]c(=O)c2ccccc12`, the growth inhibition in experiment [1] is -21.6%; in experiment [2] it was 1.4%; in experiment [3], 1.2%; in experiment [4], -21.4%; in experiment [5], -21.8%; in experiment [6], -6.95%.

With `CC(C)(NC(=O)C(C)(C)NC(=O)OCc1ccccc1)C(=O)O` (Cbz-[Aib]-[Aib]-OH), the growth inhibition in experiment [1] was 6.05%; in experiment [2] it was -3.6%; in experiment [3], 3.9%; in experiment [4], 14.1%; in experiment [5], 0.25%; in experiment [6], -64.5%.

For the compound `CCCCCC/C=C/C(N)=O`, the growth inhibition in experiment [1] was 5.75%; in experiment [2], 5.6%; in experiment [3], -7.8%; in experiment [4] it was 12.1%; in experiment [5], -20.2%; in experiment [6], 8.35%.

Regarding `CC1(C)OC(=O)N=C1c1cccc(Cl)c1`, the growth inhibition in experiment [1] is -12.3%; in experiment [2] it was -17.8%; in experiment [3] it was -15.9%; in experiment [4], -5.9%; in experiment [5], 4.25%; in experiment [6], -3.7%.

In the case of `CC1CC[N-]C(N)N1.CC1CC[N-]C(N)N1.[Cl][Pd][Cl]` (stereo not given), the growth inhibition in experiment [1] is -3.5%; in experiment [2], -0.4%; in experiment [3], 6.75%; in experiment [4] it was -34.4%; in experiment [5] it was -0.15%; in experiment [6], -7.1%.

On to `O=C(CCl)NCCc1ccccc1`, for which the growth inhibition in experiment [1] was 17.5%; in experiment [2], 5.6%; in experiment [3], -0.4%; in experiment [4], 12.8%; in experiment [5], 24.8%; in experiment [6], 1.1%.

Consider `COc1ccc2c(c1)C(C)(C(N)=O)CCC2` (stereo not given), for which the growth inhibition is 3.25% in experiment [1]; 4.8% in experiment [2]; 3.7% in experiment [3]; 5.5% in experiment [4]; -12.2% in experiment [5]; -13.2% in experiment [6].

Regarding `NC(=O)C(C(N)=O)c1ccnc2ccccc12`, the growth inhibition in experiment [1] is 8.6%; in experiment [2], -2.65%; in experiment [3], -16%; in experiment [4], -16.8%; in experiment [5] it was -2.1%; in experiment [6], 10.9%.

Take `COC(=O)N1C(c2ccccc2)(c2ccccc2)CS1(=O)=O`: the growth inhibition is 15.2% in experiment [1]; 10.1% in experiment [2]; 9.3% in experiment [3]; 15.6% in experiment [4]; 11.8% in experiment [5]; 5.25% in experiment [6].

As for `COc1cc(C2C3=C(N=C4SC(C(C)=O)=C(C)N42)c2ccccc2CC3)cc(OC)c1OC` (stereo not given), the growth inhibition was -30.4% in experiment [1]; -48.6% in experiment [2]; -22.2% in experiment [3]; 3.2% in experiment [4]; -35.7% in experiment [5]; -17.8% in experiment [6].
